# Compound activity as filed in PubChem.
# Compounds with a hit are over-represented: about 1.6% of the library has one in this group of screens.
# KCNQ2 pot: potentiators of rat KCNQ2 potassium channel. CHO-K1 KCNQ2, FluxOR thallium flux fluorescence; stronger effect = higher value. B-score at 10 µM. Potassium voltage-gated channel subfamily KQT member 2 (Rattus norvegicus), O88943. AID 2239, 2010. hit rate 0.54% among 310,000;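 active = fluorescence ratio B-score at least 3 SD of library B-scores, with initial fluorescence B-score within 3 of them, cut at about 5.3 in these data; same plate scores as AID 2156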;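 also: B-score of peak minus minimum over baseline fluorescence ratio after K+ and Tl+ stimulus; positive B-score means potentiation of KCNQ2 with more thallium influx and brighter signal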
# Target sequence (O88943 whole entry, looked up): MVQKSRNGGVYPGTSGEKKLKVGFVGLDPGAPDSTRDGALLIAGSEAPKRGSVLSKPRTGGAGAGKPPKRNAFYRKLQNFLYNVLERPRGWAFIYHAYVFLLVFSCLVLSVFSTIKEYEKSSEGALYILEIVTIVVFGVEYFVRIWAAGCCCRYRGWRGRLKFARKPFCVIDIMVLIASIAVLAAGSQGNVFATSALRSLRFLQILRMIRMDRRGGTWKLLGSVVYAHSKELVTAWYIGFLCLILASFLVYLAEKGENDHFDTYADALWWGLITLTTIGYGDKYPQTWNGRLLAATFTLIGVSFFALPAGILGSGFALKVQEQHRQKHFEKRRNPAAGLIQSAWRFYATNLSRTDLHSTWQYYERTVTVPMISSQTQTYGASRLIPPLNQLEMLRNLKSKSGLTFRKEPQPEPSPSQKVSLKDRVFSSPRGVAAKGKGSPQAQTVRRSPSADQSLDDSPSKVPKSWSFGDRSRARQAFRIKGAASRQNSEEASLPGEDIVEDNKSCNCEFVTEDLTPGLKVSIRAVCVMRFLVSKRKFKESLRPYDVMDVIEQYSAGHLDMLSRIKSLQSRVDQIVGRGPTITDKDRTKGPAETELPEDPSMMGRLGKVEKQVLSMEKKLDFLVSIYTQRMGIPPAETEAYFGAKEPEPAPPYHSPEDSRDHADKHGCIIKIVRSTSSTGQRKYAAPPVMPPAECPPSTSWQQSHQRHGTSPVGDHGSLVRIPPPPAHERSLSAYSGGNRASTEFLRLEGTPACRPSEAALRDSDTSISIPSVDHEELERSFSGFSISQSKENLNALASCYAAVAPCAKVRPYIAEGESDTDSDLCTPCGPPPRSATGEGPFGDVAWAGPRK
# KCNQ2 inh: rat KCNQ2 potassium channel inhibitors, primary screen, cell-based, CHO-K1, FluxOR thallium flux, B-score. B-score at 10 µM. 20 min; stronger effect = lower value. hit rate 1.1% among 310,000;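 active = fluorescence ratio B-score at most minus 3 library SDs, with starting brightness B-score within 2 library SDs, cut at about -5.5 in these data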
# * marks the source's active call; other numbers are inactive results; i = inactive; / = no result given.
SMILES,KCNQ2 pot,KCNQ2 inh
CC(=O)c1cccc(OCc2cc(C(=O)NC3CCN(Cc4ccccc4)CC3)no2)c1,6.3*,i
O=C1NC2(Nc3ccccc31)C(=O)Nc1ccc(Br)cc12 (centres undefined),-6.2,-6.2*
NC(=O)c1ccc(NC(=O)COC(=O)C2(c3ccccc3F)CCCC2)cc1,1.9,i
Oc1cc(Br)ccc1C=Nc1ccc(N2CCCCC2)cc1,-5.8,-5.8*
Cc1ccc2c(C)c(C(=O)N3CCCCC3CO)oc2c1C (centres undefined),/,i
O=C(c1cccc(S(=O)(=O)N2CCN(c3ccc(F)cc3)CC2)c1)N1CCCC(C(F)(F)F)C1 (centres undefined),0.02,i
C=CCOc1cccc(C(=O)N2CCCC(Nc3ccc4c(c3)OCCO4)C2)c1 (centres undefined),/,i
CCN(CC)CCn1c2c(c(SCC(=O)NCc3ccccc3)nc1=O)CCC2,/,i
CCc1ccc(Nc2n[n+](-c3ccccc3)c(-c3c(Cl)cccc3Cl)s2)cc1,/,i
Cc1ccc(S(=O)(=O)N2CCN(C(=O)c3sccc3-c3ccccc3)CC2)cc1,0.38,i
CC(C)(C)n1nnnc1C(c1ccc(C(F)(F)F)cc1)N(Cc1ccc(F)cc1)Cc1ccco1 (centres undefined),-6.5,-6.5*
COc1cc(C(=S)N2CCCC2)ccc1OCc1ccc(C)cc1,/,i
O=C(COC(=O)C1C2CC3OC(=O)C1C3C2)Nc1ccc(Cl)cc1 (centres undefined),5,i
CC(C)C(CCNC1CCN(C)CC1)c1ccc(Cl)cc1 (centres undefined),/,i
CN(CC(=O)NCCc1ccccc1)S(=O)(=O)c1ccccc1,/,i
O=C(Nc1ncc([N+](=O)[O-])s1)c1cccc([N+](=O)[O-])c1,1.9,i
CC(=O)c1ccc(N(C(=O)CNC(=O)c2ccco2)C(C(=O)NC2CCCC2)c2cccnc2)cc1 (centres undefined),0.03,i
CCc1ccccc1NC(=O)CNC(=O)c1ccc(-n2cncn2)c([N+](=O)[O-])c1,0.37,i
COCc1c(CCl)cnc(C)c1O,/,i
Cc1noc(C)c1CSCC(=O)N1CCN(c2ccc(F)cc2)CC1,/,i
Cn1c(NC(=O)c2cc(-c3ccc4c(c3)OCO4)nc3ccccc23)cc(=O)n(C)c1=O,/,i
COc1cccc(CN(C)C(=O)c2cc(-c3ccc(OC)c(OC)c3)nc3ccccc23)c1,-6,-6*
CCOC(=O)c1cc2c(=O)c3cc(C)ccc3oc2nc1C,1.5,i
O=C(Nc1ccccc1Cl)C1CCN(S(=O)(=O)c2cccc3nonc23)CC1,0.16,i
COc1ccccc1C(=O)NCCOc1ccc(C(C)(C)C)cc1,-5.8,-5.8*
SMILES,KCNQ2 pot,KCNQ2 inh
Cn1c(CSCc2ccc(Cl)cc2)n[nH]c1=S,/,i
O=C(Nc1ccccc1)Nc1cccc(C(F)(F)F)c1,/,i
CCOc1ccccc1NC(=O)N1CCc2ccccc2C1,0.08,i
Cc1cccc(C(=O)NNC(=O)c2ccccc2)c1,0.1,i
Nc1nc2c(Cl)ccc(Cl)c2s1,6*,i
O=C(c1ccco1)N1CCN(C(=O)c2ccc(COc3ccc4c(c3)CCC4)o2)CC1,/,i
Nn1c(=S)[nH]c2sc3c(c2c1=O)CCCC3,0.24,i
CCOC(=O)C1=NN(C(=O)c2ccc(OC)cc2)C(O)(c2ccc(Cl)cc2)C1 (centres undefined),16*,i
CSc1ccccc1NC(=O)CO/N=C(\C)c1cc2ccccc2o1,/,i
Cc1nn(C(=O)c2c([N+](=O)[O-])cnn2C)c(C)c1Cl,0.96,i
CCOc1ccc(N(CC(=O)N2CCOCC2)S(=O)(=O)c2ccc(Cl)cc2)cc1,0.01,i
COc1ccccc1NC(=O)CC(=O)c1cccc([N+](=O)[O-])c1,0.17,i
Cc1cc(C)nc(SCC(=O)N2CCc3ccccc32)n1,/,i
Cc1nnc(SCC(=O)Nc2cc(C(F)(F)F)ccc2N2CCOCC2)o1,0.41,i
CCOc1cc(-c2cn(S(=O)(=O)c3cccc4nsnc34)nc2N)cc(OCC)c1OCC,-6.3,-6.3*
Cn1c2ccccc2c(=O)c2c(=O)n(C3CCCCC3)c(-c3ccco3)nc21,6.7*,i
Cc1ccc(CNC(=O)c2cn(C3CCCC3)c(=O)c3c2c2ccccc2n3C)o1,-8,-8*
Cc1cc([N+](=O)[O-])nn1Cc1noc(C(=O)NCCc2ccccn2)n1,0.76,i
C/C(=N\OCc1nc2ccccc2c(=O)n1/N=C/c1cc([N+](=O)[O-])ccc1O)c1ccccc1,2.1,i
CCCN(CCC)c1nc(C#N)nc(N(CCC)CCC)n1,-7.9,-7.9*
Cc1ccccc1-c1nc(CS(=O)CC(=O)NC(C)CCc2ccccc2)c(C)o1 (centres undefined),0.94,i
CC1CCCC(NC(=O)C2CCN(S(=O)(=O)c3cccc4nonc34)CC2)C1C (centres undefined),1.4,i
O=C(CSc1nc(N2CCCCC2)nc(N2CCCCC2)n1)N1CCc2ccccc21,14*,i
O=C(c1cc(-c2ccccn2)nc2ccc(Cl)cc12)N1CCN(CCc2ccccc2)CC1,-5.7,-5.7*
CC(C)(C)NC(=O)NC(=O)CN1C(=O)NC(c2ccccc2)(c2ccccc2)C1=O,/,i
SMILES,KCNQ2 pot,KCNQ2 inh
COc1ccccc1OCC(=O)NCCNC(=O)COc1ccccc1OC,/,i
Cn1nc(C(F)(F)F)c(/C=N/OC(=O)c2ccccc2)c1Sc1ccc(Cl)cc1,-5.7,-5.7*
Cc1ccc(NC(=O)NCC2CCN(Cc3cc(C)ccc3Cl)CC2)c(C)c1,4.8,i
O=C(CSc1nc(N2CCCCC2)nc(N2CCCCC2)n1)N1CCN(c2ccccc2)CC1,19*,i
O=C(N/N=C\c1ccco1)Nc1cccc(Cl)c1,6*,i
O=C(NCC1CCCC(CNC(=O)N2CCc3ccccc32)C1)N1CCc2ccccc21 (centres undefined),-5.8,-5.8*
COC(=O)c1sc(NC(=S)NC(=O)c2ccc(F)cc2)nc1C,2.3,i
Clc1ccc(Cn2cccn2)cn1,0.61,i
CC1CCCCC1NC(=O)c1nn(C)c2c1CS(=O)(=O)c1ccccc1-2 (centres undefined),1.4,i
COc1ccc2[nH]c3c(N4CC(C)OC(C)C4)ncnc3c2c1 (centres undefined),0.36,i
COc1ccc(C(C(=O)NC2CCCCC2)N(Cc2ccco2)C(=O)c2ccccn2)c(OC)c1 (centres undefined),1.4,i
O=C(Nc1cc(Cl)cc(Cl)c1)C(c1ccccc1)N1CCCCC1 (centres undefined),-6.4,-6.4*
O=S(=O)(c1ccccc1)C(/C=N\O)/C=C/c1ccccc1 (centres undefined),-6.3,-6.3*
COc1ccc(C)cc1NC(=O)CNC(c1ccccc1)c1ccc(C)cc1 (centres undefined),/,i
COc1ccc(CN2CCN(C(=O)Cn3nc(C(=O)O)c4ccccc4c3=O)CC2)cc1F,0.11,i
CCCCOP(=O)(OCCCC)C(Nc1ccc(C(=O)OCC)cc1)c1ccncc1 (centres undefined),-5.7,-5.7*
O=C(N/N=C/c1ccccn1)c1cc(-c2ccc(Cl)cc2)nc2ccccc12,9.6*,i
Cc1ccc2nc3c(cc2c1)c(NC(=O)c1ccccn1)nn3CC(C)C,-7.5,-7.5*
